# From PubChem BioAssay
# Activity calls are given as the source filed them.
# Experiments:
# [1] = tested on: Plasmodium falciparum Sir2 (PF13_0152, Sir2A); test: Plasmodium falciparum Sir2A binding compounds – biochemical, small-molecule microarray, 635 nm fluorescence, primary screen (AID 1098); conditions: fluorescence 635 nm, higher = more signal;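 also: score merges spot fluorescence intensity with its signal-to-noise ratio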
# [2] = probe aDKK1 binding to arrayed compounds – biochemical, biotinylated probe, 635/667 nm fluorescence, primary screen (AID 1099); conditions: small-molecule microarray, higher = more signal;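 also: score merges 667nm spot fluorescence with signal to noise across triplicate slides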
# [3] = probe aCHRDL2 binding to arrayed compounds – biochemical, biotinylated probe, 635/667 nm fluorescence, primary screen (AID 1100); conditions: small-molecule microarray, higher = more signal
# [4] = change in splice reporter luminescence, either direction, cell-based, HEK293, spliceosome inhibition project, primary screen (AID 1101); conditions: HEK293 splicing luciferase reporter, 24 h, higher = more signal, called active from +8 up or from −8 down;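 also: HEK293 cells carrying a splicing-competent luciferase reporter gene; test concentration not given here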
# [5] = target: Fibroblast growth factor 10 (Homo sapiens) (UniProt O15520); test: compounds binding fibroblast growth factor 10 – biochemical, small-molecule microarray, 635 nm fluorescence, primary screen (AID 1102); conditions: FGF10 binding, fluorescence 635 nm, higher = more signal
# Sequence of Fibroblast growth factor 10 (Homo sapiens) (O15520 whole entry, looked up): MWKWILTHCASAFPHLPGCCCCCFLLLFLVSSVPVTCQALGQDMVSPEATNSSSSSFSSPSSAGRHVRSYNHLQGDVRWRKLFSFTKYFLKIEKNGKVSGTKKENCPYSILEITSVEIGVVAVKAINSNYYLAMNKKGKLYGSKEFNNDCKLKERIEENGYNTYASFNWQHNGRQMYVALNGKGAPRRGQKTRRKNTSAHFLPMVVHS
# [6] = tested on: glycogen synthase kinase-3 (GSK3A per assay name; protocol says GSK3B); test: compounds binding glycogen synthase kinase-3 – biochemical, small-molecule microarray, 635 nm fluorescence, GSK3A, primary screen (AID 1103); conditions: fluorescence 635 nm, higher = more signal; also: the record names both GSK3A and GSK3B
# [7] = target: Epidermal growth factor receptor (Homo sapiens) (UniProt P00533); test: compounds binding epidermal growth factor receptor – biochemical, small-molecule microarray, 635 nm fluorescence, primary screen (AID 1104); conditions: EGFR binding, higher = more signal;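 also: score merges 667 nm emission intensity with spot signal to noise over triplicate slides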
# Sequence of Epidermal growth factor receptor (Homo sapiens) (P00533 whole entry, looked up): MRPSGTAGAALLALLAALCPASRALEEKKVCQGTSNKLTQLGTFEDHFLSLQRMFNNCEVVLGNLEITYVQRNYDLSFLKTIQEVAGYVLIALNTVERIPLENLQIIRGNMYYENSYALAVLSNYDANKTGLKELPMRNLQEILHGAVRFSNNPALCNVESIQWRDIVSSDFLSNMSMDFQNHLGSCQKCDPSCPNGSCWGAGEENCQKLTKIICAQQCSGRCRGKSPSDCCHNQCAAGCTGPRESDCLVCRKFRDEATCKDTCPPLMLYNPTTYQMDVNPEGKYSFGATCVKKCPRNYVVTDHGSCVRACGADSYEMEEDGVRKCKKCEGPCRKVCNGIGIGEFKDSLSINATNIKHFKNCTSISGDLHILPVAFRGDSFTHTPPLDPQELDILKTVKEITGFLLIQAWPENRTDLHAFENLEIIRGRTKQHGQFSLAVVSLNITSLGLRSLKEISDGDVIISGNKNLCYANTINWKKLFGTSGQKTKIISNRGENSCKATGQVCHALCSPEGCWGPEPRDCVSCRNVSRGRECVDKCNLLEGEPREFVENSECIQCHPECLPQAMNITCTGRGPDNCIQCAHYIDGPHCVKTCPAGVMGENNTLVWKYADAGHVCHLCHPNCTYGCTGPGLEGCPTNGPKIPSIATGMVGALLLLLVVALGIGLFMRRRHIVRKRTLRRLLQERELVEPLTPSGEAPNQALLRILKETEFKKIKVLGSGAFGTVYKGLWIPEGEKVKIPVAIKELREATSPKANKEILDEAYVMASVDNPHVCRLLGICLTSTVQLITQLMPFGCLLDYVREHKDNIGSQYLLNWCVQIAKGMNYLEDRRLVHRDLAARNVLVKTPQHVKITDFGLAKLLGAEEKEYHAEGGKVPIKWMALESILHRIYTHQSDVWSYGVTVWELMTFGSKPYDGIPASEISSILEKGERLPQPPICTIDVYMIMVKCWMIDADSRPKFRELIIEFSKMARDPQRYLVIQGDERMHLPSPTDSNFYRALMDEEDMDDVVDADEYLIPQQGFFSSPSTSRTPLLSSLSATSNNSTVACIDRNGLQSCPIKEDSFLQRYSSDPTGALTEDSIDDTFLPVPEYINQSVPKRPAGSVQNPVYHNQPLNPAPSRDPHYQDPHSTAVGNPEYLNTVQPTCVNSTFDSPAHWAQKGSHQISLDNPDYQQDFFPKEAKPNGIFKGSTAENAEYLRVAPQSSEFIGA
# [8] = target: Follistatin-related protein 3 (Homo sapiens) (UniProt O95633); test: compounds binding follistatin-related protein 3 – biochemical, small-molecule microarray, 635 nm fluorescence, primary screen (AID 1105); conditions: FSTL3 binding, higher = more signal;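 also: score merges emission near 667 nm and signal to noise per printed spot across three slides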
# Sequence of Follistatin-related protein 3 (Homo sapiens) (O95633 whole entry, looked up): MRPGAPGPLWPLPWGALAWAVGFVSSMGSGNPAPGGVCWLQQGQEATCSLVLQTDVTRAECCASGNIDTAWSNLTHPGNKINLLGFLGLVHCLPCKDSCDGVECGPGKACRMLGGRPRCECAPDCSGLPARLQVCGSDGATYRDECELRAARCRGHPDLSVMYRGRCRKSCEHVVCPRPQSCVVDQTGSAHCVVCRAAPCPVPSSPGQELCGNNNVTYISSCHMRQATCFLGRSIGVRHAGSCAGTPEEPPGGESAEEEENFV
# [9] = target: Dickkopf-related protein 1 (Homo sapiens) (UniProt O94907); test: small molecules binding DKK1 protein – biochemical, small-molecule microarray, 635 nm fluorescence scan, primary screen (AID 1106); conditions: higher = more signal;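 also: score merges emission near 667 nm with signal to noise over three replicate slides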
# Sequence of Dickkopf-related protein 1 (Homo sapiens) (O94907 whole entry, looked up): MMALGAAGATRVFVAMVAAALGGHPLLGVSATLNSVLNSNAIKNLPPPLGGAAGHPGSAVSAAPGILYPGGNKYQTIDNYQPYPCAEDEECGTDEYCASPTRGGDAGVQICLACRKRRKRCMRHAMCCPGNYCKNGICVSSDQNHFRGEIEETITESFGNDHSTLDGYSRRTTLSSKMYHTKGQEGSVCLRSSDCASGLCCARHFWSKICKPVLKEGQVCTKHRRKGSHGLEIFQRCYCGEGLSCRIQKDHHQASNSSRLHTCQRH
# [10] = tested on: Inhibin beta A chain (activin A); test: small molecules binding activin A – biochemical, small-molecule microarray, 635 nm fluorescence scan, primary screen (AID 1107); conditions: INHBA, higher = more signal;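 also: mouse activin A protein probed at 4.33 µg/mL on printed slides; score merges bound-protein fluorescence near 667 nm with spot signal-to-noise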
# [11] = tested on: Human papillomavirus type 1a protein E7 (residues 44-93); test: small molecules binding HPV E7 44-93 – biochemical, small-molecule microarray, residues 44-93, 635 nm fluorescence, primary screen (AID 1108); conditions: fluorescence 635 nm, higher = more signal;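 also: E7 fragment applied at 1 µg/mL in TBST for 1 h at 4 C; score combines spot fluorescence with its signal to noise ratio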
# [12] = hepatitis C replication reporter changes, two-sided – Huh7 cells, luciferase reporter, HCV replication inhibitor project, primary screen (AID 1109); conditions: Huh7 HCV replicon luciferase reporter, 48 h; higher = more signal;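 also: huh7 hepatoma cells harbouring a luciferase neomycin HCV replicon reporter; luciferase luminescence as measure of HCV replicon replication; test concentration not given here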
# [13] = target: Left-right determination factor 2 (Homo sapiens) (UniProt O00292); test: small molecules binding LEFTY2 protein – biochemical, small-molecule microarray, 635 nm fluorescence scan, primary screen (AID 1110); conditions: higher = more signal
# Sequence of Left-right determination factor 2 (Homo sapiens) (O00292 whole entry, looked up): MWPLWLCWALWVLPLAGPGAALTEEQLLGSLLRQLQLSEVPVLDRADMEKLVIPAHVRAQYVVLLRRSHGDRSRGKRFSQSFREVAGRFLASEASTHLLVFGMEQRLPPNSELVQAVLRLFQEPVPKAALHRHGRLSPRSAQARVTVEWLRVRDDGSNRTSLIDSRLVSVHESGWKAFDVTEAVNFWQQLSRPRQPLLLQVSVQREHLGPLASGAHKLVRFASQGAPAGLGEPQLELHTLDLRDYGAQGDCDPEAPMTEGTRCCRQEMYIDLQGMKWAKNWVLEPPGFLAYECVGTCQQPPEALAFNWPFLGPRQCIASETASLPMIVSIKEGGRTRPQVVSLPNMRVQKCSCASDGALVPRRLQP
# [14] = target: Calmodulin-1 (Homo sapiens) (UniProt P0DP23); test: small molecules binding calmodulin-1 with EGTA – biochemical, small-molecule microarray, Cy5-labelled CALM1, profiling panel (AID 1111); conditions: Cy5-CALM1 binding fluorescence, higher = more signal;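 also: labelled calmodulin applied in Tris saline Tween buffer holding calcium plus EGTA and DTT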
# [15] = target: Calmodulin-1 (Homo sapiens) (UniProt P0DP23); test: small molecules binding Ca-loaded calmodulin-1 – biochemical, small-molecule microarray, Cy5-labelled CALM1, plus calcium, artefact control for SMM control-protein annotation, profiling panel (AID 1112); conditions: Cy5-CALM1 binding fluorescence, higher = more signal;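 also: score merges spot fluorescence with signal to noise from triplicate slides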
# [16] = probe aWnt5a binding to arrayed compounds – biochemical, biotinylated probe, 635/667 nm fluorescence, primary screen (AID 1113); conditions: small-molecule microarray, higher = more signal;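 also: score merges 667 nm fluorescence intensity with signal-to-noise per printed feature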
# [17] = probe aShh binding to arrayed compounds – biochemical, biotinylated probe, 635/667 nm fluorescence, primary screen (AID 1114); conditions: small-molecule microarray, higher = more signal;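 also: probe is biotin-labelled aShh protein from a stem cell growth factor screen; measures binding of labelled protein to compounds printed on the slide; score merges feature fluorescence at 667 nm with signal-to-noise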
# [18] = probe aNog binding to arrayed compounds – biochemical, biotinylated probe, 635/667 nm fluorescence, primary screen (AID 1115); conditions: small-molecule microarray, higher = more signal;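 also: probe is biotinylated aNog protein used at 0.15 µg/mL for 1 h at 4 C; z-score combines 667 nm fluorescence of each spot with its signal to noise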
# [19] = target: Torsin-1A-interacting protein 1 (Homo sapiens) (UniProt Q5JTV8); test: compound microarray binding of lysate hLAP1 – cell lysate, small-molecule microarray, COS7 lysate, 635/667 nm fluorescence, primary screen (AID 1116); conditions: 635 nm fluorescence, higher = more signal
# Sequence of Torsin-1A-interacting protein 1 (Homo sapiens) (Q5JTV8 whole entry, looked up): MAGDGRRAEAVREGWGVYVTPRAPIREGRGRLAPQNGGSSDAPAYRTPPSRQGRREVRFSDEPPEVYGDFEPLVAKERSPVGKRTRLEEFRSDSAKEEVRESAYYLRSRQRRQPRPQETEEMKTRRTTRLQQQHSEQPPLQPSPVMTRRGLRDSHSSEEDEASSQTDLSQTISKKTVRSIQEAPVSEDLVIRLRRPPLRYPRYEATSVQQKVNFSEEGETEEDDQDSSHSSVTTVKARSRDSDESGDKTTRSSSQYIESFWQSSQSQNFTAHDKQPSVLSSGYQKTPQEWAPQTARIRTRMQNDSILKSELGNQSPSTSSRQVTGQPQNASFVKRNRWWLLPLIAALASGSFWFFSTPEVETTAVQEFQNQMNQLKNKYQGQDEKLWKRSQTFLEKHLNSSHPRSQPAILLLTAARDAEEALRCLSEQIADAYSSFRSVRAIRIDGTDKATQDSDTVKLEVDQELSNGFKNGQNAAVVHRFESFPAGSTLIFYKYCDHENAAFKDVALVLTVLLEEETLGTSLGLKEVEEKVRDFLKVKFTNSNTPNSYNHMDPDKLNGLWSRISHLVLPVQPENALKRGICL
# [20] = target: Alpha-bungarotoxin (Bungarus multicinctus) (UniProt P60615); test: compounds binding labelled alpha-BTX control protein – biochemical, small-molecule microarray, Alexa647 label, 635/667 nm fluorescence, artefact control for SMM control protein annotation, profiling panel (AID 1117); conditions: alpha-BTX-A647 binding fluorescence, higher = more signal
# Sequence of Alpha-bungarotoxin (Bungarus multicinctus) (P60615 whole entry, looked up): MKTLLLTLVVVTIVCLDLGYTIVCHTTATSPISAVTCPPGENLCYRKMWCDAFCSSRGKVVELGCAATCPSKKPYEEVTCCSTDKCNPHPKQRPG
SMILES,composite z-score [1],composite z-score [2],composite z-score [3],z-score [4],composite z-score [5],composite z-score [6],composite z-score [7],composite z-score [8],composite z-score [9],composite z-score [10],composite z-score [11],z-score [12],composite z-score [13],composite z-score [14],composite z-score [15],composite z-score [16],composite z-score [17],composite z-score [18],composite z-score [19],composite z-score [20]
COC(=O)[C@@]1(Cc2ccc(F)cc2)[C@H]2c3cc(C(=O)N4CCCC4)n(CCCNc4ncc(C(F)(F)F)cc4Cl)c3C[C@H]2CN1C(=O)c1ccccc1,0.913,1.43,1.05,-2.38 (inactive),0.137,-0.548,0.23,-0.142,-0.808,1.17,1.39,-1.48,-0.386,1.59,0.868,-0.0107,0.831,1.37,0.679,0.493
C=CCOC(=O)[C@H]1[C@@H]2C(=O)O[C@@H](c3ccccc3)[C@@H](c3ccccc3)N2[C@@H](c2ccc(OCCOC(=O)[C@H]3C[C@H]4C(=O)N[C@@H](CCCCN(C)C)C(=O)N4[C@H]3c3ccc(O)cc3)cc2)[C@]12C(=O)Nc1ccc(I)cc12,1.72,0.193,0.289,0.426 (inactive),1.31,1.32,0.741,1.41,0.849,1.29,1.4,-0.151,1.21,0.536,-0.62,0.114,0.275,1.14,1.64,0.864
O=C1O[C@H](c2ccccc2)[C@H](c2ccccc2)N2[C@H]1[C@@H](C(=O)N1CCCCCCC1)[C@]1(C(=O)Nc3ccc(C#CC4=CCCCC4)cc31)[C@H]2c1ccc(OCCO)cc1,1.87,2.63,1.36,-1.68 (inactive),1.46,1.36,1.68,1.66,2.4,1.88,1.54,-2.06,1.63,2.6,1.28,1.32,3.1,2.93,3.47,3.42
C=CCN1C(=O)[C@@]2(CC=C)N=C(c3ccc(OCCCO)cc3)O[C@H]2c2ccccc21,1.66,0.801,1.08,-1.63 (inactive),1.45,1.32,0.734,1.41,1.14,1.2,1.41,-2.48,0.984,3.11,0.0457,0.026,-0.0886,0.808,1.62,0.951
CCOC(=O)C[C@H]1[C@H](OC(=O)c2ccc(C(=O)c3ccccc3)cc2)[C@@H](NC(=O)c2ccc3ccccc3c2)c2cc(OCCCO)ccc2N1C(=O)Cc1ccc(OC)cc1,1.14,0.282,0.503,-0.175 (inactive),0.545,0.158,-0.16,0.303,-0.213,0.856,0.86,-0.989,-0.0254,1.14,0.187,-0.0405,-0.0553,0.177,0.669,0.729
COCCOC(=O)N1C(=O)[C@@]2(c3cc(C#CC4(O)CCCCCC4)ccc31)[C@H](c1ccc(OCCO)cc1)N1[C@H](c3ccccc3)[C@H](c3ccccc3)OC(=O)[C@H]1[C@@H]2C(=O)N1CCN(c2ncccn2)CC1,1,-0.165,0.107,-0.201 (inactive),1.11,1.28,0.334,1.06,0.48,0.0414,1.43,-1.77,0.419,0.795,0.124,0.0044,-0.147,0.106,0.667,1.19
CCCC[C@@H]1C[C@H]1[C@@H](NC(=O)c1ccccc1)c1ccc(C(=O)OC)cc1,0.798,0.393,1.18,-2.47 (inactive),-0.358,-0.534,-1.38,-0.668,-1.57,1.19,-0.541,-1.15,-1.9,0.155,0.685,-0.0236,-0.0849,-1.02,-0.679,-0.0885
COc1cc(C(O)C2C=CC3C(=O)NC(=O)C3N2Nc2ccccn2)cc(OC)c1OC (stereo not given),1.18,-0.149,0.418,1.53 (inactive),0.12,0.211,0.635,-0.027,0.336,0.791,1.04,-0.178,0.0534,-0.0338,-0.62,-0.128,-0.243,0.416,0.531,-0.0198
C=C(COC)C(=O)CC[C@@H](OC(C)=O)c1ccc(CO)o1,1.38,0.0244,-0.45,0.264 (inactive),1.24,0.139,-0.42,1.52,1.48,1.38,-0.363,-0.0928,0.747,-0.401,-0.515,-0.0572,-0.123,0.0139,0.55,-0.0178
[N-]=[N+]=Nc1ccccc1[C@H]1OC(c2ccc(OCCCO)cc2)=N[C@@]1(CCS(=O)(=O)c1ccccc1)C(N)=O,1.53,1.01,1.37,-1.36 (inactive),1.12,0.915,-0.541,-0.0805,0.0979,1.26,0.321,-0.268,-0.154,1.41,0.389,0.161,0.117,-0.939,1.71,1.92
CCOC(=O)[C@H]1C/C=C/C[C@H](C(=O)OCC)C(=O)O[C@H]2[C@@H](OC)O[C@H](CO)[C@@H](OC(=O)c3c(OC)cccc3OC)[C@@H]2OC1=O,0.615,-0.0451,0.152,0.837 (inactive),0.803,0.62,-0.13,1.16,0.764,0.837,-0.908,-3.32,0.204,0.34,0.208,-0.126,0.244,0.65,0.11,1.1
